Sampled rows, rich in hits. Any-hit rate of the full collection: about 2.7%.
GSIS activator: primary screen for activators of insulin secretion dependent on glucose, INS-1E cells, GLuc reporter luminescence. hit rate 0.61% among 370,000. INS-1E GLuc reporter insulin secretion, 2-3 h. activation, % at 16.6 µM;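 active = lowest replicate activation of at least 40%, so every replicate reaches that level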;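 also: 0% = median of neutral control wells and 100% = median of IBMX positive control wells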
HIV Env fusion: inhibitors of HIV Env-mediated cell fusion; AID 651610; HeLa-JRFL Env/CEM21 cell fusion, luciferase; inhibition, % at 12.3 µM; hit rate 1.1% among 360,000;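 active = mean replicate inhibition score of at least 50 and every replicate individually at or above 50; inconclusive = only one of the two criteria met; inactive = mean below 50 and not all replicates reaching 50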;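 also: 0% = plate neutral controls and 100% = maraviroc near 300 nM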
MITF act: MITF TRPM1 promoter activation in melanoma cells. hit rate 0.75% among 300,000. activation, % at 12.5 µM. SK-MEL-5 TRPM1-promoter luciferase, 24 h; % of positive control, neutral wells = 0;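 active = mean activation of at least 80% with every replicate also reaching 80%; inconclusive = mean reaches 80% but some replicate falls short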;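 also: 0% = neutral control wells and 100% = parthenolide positive control wells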
Wnt act: Wnt/beta-catenin pathway activation; Wnt/beta-catenin reporter cell assay, activator, plate reader; activation, % at 9.35 µM; hit rate 1.2% among 300,000; in the data active = activation above about 30%, passing the limit was not always enough; inconclusive = no clear call, values can overlap the other calls;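 also: 0% = neutral control wells and 100% = positive control wells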
F508del corr: correctors of CFTR F508del function in bronchial epithelial cells; hit rate 0.36% among 350,000; activity (quench increase), % at 7.58 µM; AID 720511; CFBE cells, YFP halide quenching; stimulated with forskolin plus potentiator P3; % fluorescence drop versus neutral controls;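 active = mean added fluorescence quench of at least 8% versus neutral control, with both replicates also reaching 8%; inconclusive = only one of the mean or replicate conditions met; inactive = mean below 8% and not both replicates reaching 8%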;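 also: cells transiently co-express mutant CFTR-F508del with the halide-sensitive YFP; corrector assay measuring rescue of mutant channel to the surface after 24 h compound exposure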
Active calls of the source: *; i = inactive; ? = inconclusive; · = not tested or not shown; ! = not active in a repeat; [ ] = dose if it differs, or a comment.

SMILES	GSIS activator	HIV Env fusion	MITF act	Wnt act	F508del corr
CCOC(=O)c1oc2nc3c(cc2c1N)COC(C)(C)C3	·	-31	59	49*	·
O=C1c2ccccc2C(=O)c2c(Nc3ccc(CCO)cc3)ccc(O)c21	-18	-52	-16	3	1
CCOc1ccc(-c2nc(-c3cccnc3)no2)cc1	·	-199	13	47*	·
C[C@@H](NC(=O)[C@@H]1[C@@H](CO)[C@@H]2Cn3c(cccc3=O)[C@H]1N2C(=O)C1CCCC1)c1ccccc1	8	·	·	·	3
COCC(=O)N(C)C[C@@H]1Oc2ncc(C3=CCCCC3)cc2C(=O)N([C@H](C)CO)C[C@H]1C	31	-11[16.7 µM]	·	·	-1
C[C@H](CO)N1C[C@H](C)[C@@H](CN(C)S(=O)(=O)c2ccc(Cl)cc2)Oc2c(NS(=O)(=O)c3cn(C)cn3)cccc2C1=O	-1	30[16.7 µM]	·	·	-1
O=[N+]([O-])c1ccc(N/N=C/c2ccccc2)c(F)c1	-3	-59	87*	34*	·
O=C(Nc1ccc(Br)cc1)c1ccco1	3	·	91*	23	-3
C[C@@H]1CCCCO[C@H](CN(C)C)[C@@H](C)CN([C@@H](C)CO)C(=O)c2cc(NC(=O)c3ccccc3)ccc2O1	4	-4[16.7 µM]	·	·	-5
COc1ccc(NC(=O)Cc2cccc(F)c2)cc1S(=O)(=O)Nc1ccccc1Cl	-13	3	8	2	-1
COc1ccc(/C=N/NC(=O)c2cccnc2)cc1CSc1ccccn1	-4	24	-11	2	11*
O=[N+]([O-])c1cc(-c2n(-c3ccccn3)c3ccccc3[n+]2-c2ccccn2)ccc1Cl	10	64*	0	0	1
CCC(C)c1ccc(NC(=O)NCc2cccnc2)cc1 (stereo unspecified)	-11	-2	5	3	-5
COc1cccc(C2CC(c3ccc(C)cc3)n3nc(N)nc3N2)c1 (stereo unspecified)	-26	66*	·	-6	2
CC(=O)Nc1ccc2c(c1)C(=Nc1cccc(C)c1)c1ccccc1-2	-8	-10	8	34*	-1
O=C(NCCc1ccccc1)c1noc2c1CCCCC2	19	-108	107*	·	·
CN1c2ccc(-c3ccccc3F)cc2[C@@H]2[C@@H](CCN2C(=O)Cc2ccccn2)[C@@H]1CO	-4	·	·	·	-1
Fc1ccc2nc3[nH]c4ccccc4c3nc2c1	47	i	·	100*	·
CCOC(=O)c1sc2nc3c(SCCC#N)cc(C(=O)c4cc(F)ccc4O)cn3c(=O)c2c1C	-8	35	-5	-3	·
CCOC(=O)c1ccc(Nc2sc(C(=O)c3cccc([N+](=O)[O-])c3)c(N)c2C#N)cc1	-13	-106	-15	-15	12*
CCC1=NN(C(=O)c2ccc(Br)cc2)C(O)(c2ccccc2)C1 (stereo unspecified)	-1	-6	-8	-2	·
CCOc1ccc(OCCSc2nnnn2-c2ccccc2)cc1	·	-133	12	3	·
COc1ccccc1N1CCN(c2nc(C)nc3c2oc2ccccc23)CC1	-32	63*	-35	·	·
C[C@H](NC(=O)C[C@H]1C[C@H]2c3cc(NC(=O)c4cccnc4)ccc3O[C@H]2[C@H](CO)O1)c1ccccc1	11	-6[16.7 µM]	·	·	-1
COc1ccccc1NC(=O)CSc1ccc(-c2ccccn2)nn1	2	-36	8	3	8.1*
SMILES	GSIS activator	HIV Env fusion	MITF act	Wnt act	F508del corr
CCC(=O)Nc1cccc(-c2nc3ccccc3o2)c1	·	-156	16	17	·
C[C@@H]1CN([C@@H](C)CO)S(=O)(=O)c2ccc(C#CC3CCCCC3)cc2O[C@H]1CN(C)C	-4	35[16.7 µM]	·	·	0
COc1ccccc1-c1cn(CC[C@@H]2CC[C@H](NC(=O)C3CCCC3)[C@@H](CO)O2)nn1	3	·	·	·	-1
CC(=O)Nc1ccc(C=NNC(=O)CCCC(=O)NN=Cc2ccc(NC(C)=O)cc2)cc1	41*	·	5	0	0
COc1ccc(C(=O)COC(=O)c2cccs2)cc1	-2	-45	63	54*	-1
CC(C)c1ccc(N(C(=O)c2ccco2)C(C(=O)NC2CCCC2)c2ccncc2)cc1 (stereo unspecified)	-13	62*	47	5	-2
C[C@H]1CN([C@@H](C)CO)C(=O)c2cc(Br)cnc2O[C@H]1CN(C)C(=O)Nc1ccccc1	3	4[16.7 µM]	·	·	-4
CN(C)c1ccc(N=Nc2ccc(S(N)(=O)=O)cc2)cc1	-2	-64	67	42*	4
C/C(=N/NC(=O)c1ccc2c(c1)OCO2)c1cccc([N+](=O)[O-])c1	12	-67	126*	-2	-3
Cc1ccccc1-c1cc(=O)c2ccccc2o1	16	-47	1	5	-1
O=C(CCN1CCCCC1)NCC[C@@H]1CC[C@@H](NC(=O)C2CCCC2)[C@H](CO)O1	5	-1[16.7 µM]	·	·	-1
COC(=O)C[C@H]1C=C[C@@H](NC(=O)C2CC2)[C@@H](CO)O1	6	4	·	45*	2
COc1ccccc1NC(=O)N[C@@H]1C=C[C@@H](CC(=O)N2CCC(Cc3ccccc3)CC2)O[C@@H]1CO	-19	·	·	·	-5
O=C(c1cc(-c2ccc(Cl)cc2Cl)on1)N1CCOCC1	17	·	-10	8	1
C[C@@H]1CCCCO[C@@H](CN(C)Cc2ccc(C(F)(F)F)cc2)[C@H](C)CN([C@@H](C)CO)C(=O)c2cc(NC(=O)c3ccccc3)ccc2O1	-3	56*[16.7 µM]	·	·	1
COc1ccc(CNS(=O)(=O)c2ccc3c(c2)CC(C)N3C(=O)C2CC2)cc1 (stereo unspecified)	-25	6	-5	-3	-2
CSc1ncccc1C(=O)OCc1ccccc1	47*	·	78	·	·
O=C(Nc1cccc(-c2cn3c(n2)SCC3)c1)c1ccc2ccccc2n1	-4	-56	63	41*	-2
C[C@H]1CN([C@@H](C)CO)C(=O)c2cccc(NC(=O)c3cnccn3)c2O[C@H]1CN(C)Cc1ccc2c(c1)OCO2	14	-1[16.7 µM]	·	·	-2
Cc1noc(C)c1NC(=O)N(C)C[C@@H]1OCCCC[C@@H](C)Oc2ccc(NC(=O)NC3CCCCC3)cc2C(=O)N([C@H](C)CO)C[C@@H]1C	-1	-6[16.7 µM]	·	·	-1
Cc1cc(NS(=O)(=O)c2ccc(NC(=O)C(C)Oc3ccc(Cl)cc3)cc2)no1 (stereo unspecified)	5	-41	-9	·	·
Cc1cccnc1NC(=O)Nc1cccc(Cl)c1	9	-29	91*	26	-1
CC(C)c1cc(C(=O)Nc2cccc(Cl)c2)no1	-25	-440	90*	·	·
Cc1noc(C)c1NC(=O)Nc1cccc2c1O[C@@H](CN(C)Cc1ccc(C(=O)Nc3ccccc3N)cc1)[C@@H](C)CN([C@H](C)CO)C2=O	3	·	·	·	-3
Nc1nc2n(n1)C(c1cccc(Cl)c1)CC(c1ccc(F)cc1)N2 (stereo unspecified)	49*	14	-7	0	-2
Cc1cccc(NC(=O)CSC2=NN3CCCC(=O)N=C3S2)c1C	20	7	4	-2	2
Cc1cc(O)c(C=Nc2ccc(Cl)cn2)c(=O)o1	·	·	-12	·	·

Bioassay records deposited in PubChem BioAssay by Broad Institute.
